# An excerpt weighted towards active compounds, which were near 17% of everything screened.
# TDP1 cell CPT: DT40-hTDP1 cell growth loss with CPT | chicken DT40 Tdp1-/-;hTDP1 cells + 20 nM CPT, ATP luminescence, 48 h | Potency, µM (titrated, usually from 46.2 µM), inactives show top-dose activity change, negative = growth inhibition, most hits filed as inhibitors | 12% of 420,000 active | AID 686979; also: % is scaled to controls: 0 for no effect and ±100 for the full control effect; nearly all actives have a fitted effect of over 55% in size
#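 Chicken DT40 Tdp1-/- cells complemented with human TDP1, 400 cells/well, exposed to compounds plus 20 nM camptothecin for at least 48 h at 37 C; viability read as ATP content by CellTiter-Glo luminescence.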
# TGFb SMAD3 inh: inhibitors of TGF-b signaling; HepG2 CAGA-GFP TGF-b/SMAD3 reporter, GFP fluorescence, 18 h; TGF-beta stimulated, 500 pg/mL final; 1.2% of 410,000 active; Potency, µM (titrated, usually from 46.1 µM), inactives show at the top dose activity, negative = inhibition, most hits filed as inhibitors; also: % is scaled to controls: 0 for no effect and ±100 for the full control effect; nearly all actives have a fitted effect of over 65% in size
#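 Inhibition of TGF-beta-driven CAGA-GFP reporter expression in HEPG2 cells is measured by cellular GFP fluorescence after 18 h stimulation with 500 pg/mL recombinant TGF-beta in 1% FBS medium at 37 degrees C.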
# HepG2 tox: counter-screen for TGF-b inhibitors: cytotoxicity in HepG2 cells | HepG2 CAGA-GFP viability, ATP luminescence, 18 h | Potency, µM (doses to about 46.1 µM), for inactives: at the top dose activity change, negative = cytotoxicity, usual class: cytotoxic | 0.76% of 410,000 active | AID 588856
#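 CellTiter-Glo luminescence gave cytotoxicity after 18 hours at 37 degrees C. The cells were HepG2 CAGA-GFP in 1% FBS DMEM, stimulated with 500 pg/mL TGF-beta after compound addition. %Activity was normalised to no-cell wells (complete cell-killing) and DMSO (no toxicity), and curves were fitted and classified.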
# HT1080NT lethal: kills 2HG-producing HT-1080-NT fibrosarcoma cells | HT-1080-NT fibrosarcoma viability, CellTiter-Glo ATP luminescence, 48 h | Potency, µM (titrated, usually from 46.1 µM), without a hit: top-dose activity, negative = less viability, actives largely listed as cytotoxic | 1.6% of 360,000 active;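 also: NT is the 2HG producing partner of a matched IDH1 knockdown line; 0% = DMSO-treated cells and -100% = media-only wells without cells; nearly all actives have a fitted effect of over 55% in size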
#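 Fibrosarcoma NT cells, 750 per well in 5% FBS RPMI, were exposed to compound for 48 hours. Viability: CellTiter-Glo luminescence.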
# HT1080 IDH1KD tx: toxicity to HT-1080 IDH1 knockdown cells (counter line); AID 686971; Potency, µM (top dose mostly 46.1 µM), without a hit: at the top dose activity, negative = toxicity, hits mostly cytotoxic; 2% of 360,000 active; HT-1080 IDH1 knockdown viability, ATP luminescence, 48 h;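 also: 0% = DMSO wells and -100% = cell-free medium wells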
#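 CellTiter-Glo luminescence after 48 h compound exposure at 37 degrees C of IDH1-knockdown HT-1080 cells in 5% FBS RPMI. %Activity scaled between DMSO wells and cell-free media wells, with curves fitted and assigned curve classes.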
# TDP1 cell noCPT: qHTS for Inhibitors of human tyrosyl-DNA phosphodiesterase 1 (TDP1): qHTS in cells in absence of CPT | DT40 Tdp1-/- hTDP1 cells, no CPT, ATP luminescence, 48 h | Potency, µM (series often up to 46.2 µM), for the others: top-dose activity change, negative = growth inhibition, actives largely listed as inhibitors | 15% of 420,000 active; also: % is scaled to controls: 0 for no effect and ±100 for the full control effect; nearly all actives have a fitted effect of over 55% in size
#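 Luminescent ATP content (CellTiter-Glo) served as the growth readout. Knockout chicken DT40 cells expressing human TDP1 were exposed to compounds without camptothecin for a minimum 48 hr at 37 °C.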
# The depositor's hits bear a star; ? = inconclusive; nt = no result shown. Calls follow the shape of the dose curve; as a rule, active = well fitted curve in the direction sought with a large enough effect; inconclusive = small, poorly fitted or top-dose-only effect, or another doubt; inactive = no such curve, though single readings can be large; an effect the other way counts as inactive or inconclusive. Potency is read from the fitted curve at half-maximal effect.
SMILES,TDP1 cell CPT,TGFb SMAD3 inh,HepG2 tox,HT1080NT lethal,HT1080 IDH1KD tx,TDP1 cell noCPT
COC(=O)CSc1nnc([C@H](Cc2ccccc2)NC(=O)OC(C)(C)C)o1,-24%,1%,5%,8%,15%,-13%
COc1ccc(Cn2c(SCc3ccc(C(=O)NCc4cccs4)cc3)nc3ccncc32)cc1,18µM*,?,-8%,nt,nt,?
Cc1cc(Br)ccc1NC(=O)c1sc2ncnc(N3CCN(c4ccccn4)CC3)c2c1C,10µM*,6%,2%,12%,8%,2.6µM*
N#Cc1sc(NCc2cccc(Cl)c2)nc1Cl,10%,?,-43%,23µM*,?,?
CCOC(=O)C1(CC2CCCCO2)CCN(Cc2nc(C(C)C)cs2)CC1 (stereo not drawn),16µM*,-19%,-12%,-4%,-22%,?
COc1cccc(Nc2nc(-c3ccccc3)c3cc(C)ccc3n2)c1,7.3µM*,-29%,-19%,nt,nt,?
CCC(c1nnnn1Cc1ccc2c(c1)OCO2)N1CCN(c2ccc(OC)cc2)CC1 (stereo not drawn),26µM*,-23%,-12%,-6%,-13%,?
COc1cc2cnc(-c3ccccc3)c(C(=O)c3ccc(F)cc3)c2cc1OC,18µM*,0%,-3%,0%,-1%,23µM*
COc1ccc(C(=O)Nc2nnc(SCC(=O)NC3CC3)s2)cc1,1%,1%,-10%,1%,6%,9%
C/C(=N\Nc1cc(C)nc(NCc2ccccc2)n1)c1cccc([N+](=O)[O-])c1,8.2µM*,-15%,-11%,6%,0%,2.9µM*
CCOC(=O)c1cc(-c2ccccc2)n(CCC(=O)NCc2ccccc2Cl)c1C,?,0%,-15%,nt,nt,13µM*
Cc1ccc(-c2[nH]c3cc(C(N)=O)ccc3c(=O)c2O)cc1,?,-24%,-27%,4%,2%,18µM*
CCCC(c1nnnn1C(C)(C)CC)N(Cc1ccco1)Cc1cc2ccc(OC)cc2[nH]c1=O (stereo not drawn),?,?,6%,-10%,-7%,?
Cc1nn(C)c(C(=O)Sc2ccccc2)c1[N+](=O)[O-],?,?,-6%,-22%,?,23µM*
CC(=O)c1ccc(-c2[nH]c3ccccc3c2CCN2C(=O)c3ccccc3C2=O)cc1,?,-5%,-20%,4%,2%,?
COc1cccc(CNC(=O)[C@@H]2CCCN2C(=O)[C@H]2CCCCN2S(=O)(=O)c2ccc(OC)c(C)c2)c1,?,nt,nt,1%,0%,21µM*
Cn1c(=NC(=O)CS(=O)(=O)c2ccccc2)sc2cc(F)ccc21,?,-20%,-20%,-1%,-2%,?
Oc1ccc2ccccc2c1/C=N/n1cnnc1,-3%,-11%,-2%,-1%,-14%,4%
COc1ccc(NS(=O)(=O)c2ccc3oc(SC)nc3c2)cc1,12µM*,?,-20%,-8%,-23%,9.2µM*
Cc1ccc(S(=O)(=O)/N=C(\CN2CCOCC2)N2CCCC2)cc1,1%,29%,4%,3%,6%,-4%
Cc1cccc(OCC(=O)Nc2ccc3c(c2)nc(CCN2CCN(c4ccccn4)CC2)n3C)c1,23µM*,-29%,-9%,-21%,?,18µM*
O=C(CSc1nnc(-c2ccc(F)cc2)c2ccccc12)Nc1ccccc1Cl,10%,1%,18%,1%,-9%,3%
Cc1ccccc1-c1cc2c(c(OC3CCOC3)c1)OCCN(C(=O)Cn1cccn1)C2 (stereo not drawn),0%,nt,nt,nt,nt,-18%
COC(=O)Nc1ccc(S(=O)(=O)N2CCCCC2C(=O)O)cc1 (stereo not drawn),0%,-1%,-1%,17%,28%,11%
Cc1nc2ccccn2c1C(=O)N/N=C/c1cc(C)n(-c2ccc(Cl)cc2)c1C,16µM*,-11%,-21%,-11%,-20%,15µM*
CCCCN(Cc1cc2ccccc2[nH]c1=O)C(=O)c1ccccn1,-11%,-3%,-2%,10%,4%,-11%

# Assay outcomes (PubChem BioAssay)
